High-throughput results: PubChem, several laboratories
FBA Mtb inh – inhibits M. tuberculosis FBA enzyme; P9WQA3; inhibition, % at 1 µM; AID 588726; purified M. tuberculosis FBA, fluorescence read-out; 2.3% of 360,000 active; in the data active means inhibition above about 27%
Target sequence (P9WQA3 whole entry, looked up): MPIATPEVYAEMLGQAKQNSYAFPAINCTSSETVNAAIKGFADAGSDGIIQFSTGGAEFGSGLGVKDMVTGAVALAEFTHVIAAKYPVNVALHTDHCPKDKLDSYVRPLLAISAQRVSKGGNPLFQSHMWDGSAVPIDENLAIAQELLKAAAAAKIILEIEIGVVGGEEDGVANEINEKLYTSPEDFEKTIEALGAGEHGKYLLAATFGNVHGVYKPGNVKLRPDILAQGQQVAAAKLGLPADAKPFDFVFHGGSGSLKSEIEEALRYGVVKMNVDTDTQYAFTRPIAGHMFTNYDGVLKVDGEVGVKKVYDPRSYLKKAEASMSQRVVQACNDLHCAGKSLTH
Anthrax LF prot – inhibitors of Bacillus anthracis lethal factor protease; inhibition, % at 10 µM; multiplex microsphere protease cleavage assay, LF; P15917; 0.12% of 360,000 active
BoNT-A LC inh2 – blocks Botulinum neurotoxin A light chain protease. multiplex microsphere protease substrate cleavage, flow cytometry. inhibition, % at 10 µM. 0.17% of 360,000 active. AID 588499
Bead autofluor – compound fluorescence in toxin protease inhibitor counterscreen; fluorescence intensity (no concentration beside the values); compound autofluorescence counterscreen, microsphere flow cytometry; stronger effect = higher value; 3.1% of 360,000 active; in the data active means fluorescence intensity above about 16000; inconclusive means no clear call, values can overlap the other calls
BoNT F protease – BoNT F light chain protease inhibition. Multiplex microsphere protease cleavage assay, flow cytometry. inhibition, % at 10 µM. 0.22% of 360,000 active; in the data active means inhibition above about 35%, passing the limit was not always enough; inconclusive means no clear call, values can overlap the other calls
GDH-TPI inh – counter-screen for M. tuberculosis FBA inhibitors: GDH-TPI coupled enzymes; GDH-TPI coupled enzyme counterscreen, NADH absorbance; inhibition, % at 4.8 µM; 1.2% of 360,000 active; AID 588335; in the data active means inhibition above about 30%
Numbers stand for hits; i = inactive; ? = inconclusive; nt = not tested or not shown; + = active, no number. A selection: hits, their analogues and other compounds. The true share with any hit is near 6.7%. Unless noted, no stated cut-off is given here; in the data, active means inhibition above about 30%; inconclusive means no clear call, values can overlap the other calls; inactive means below that.

SMILES | FBA Mtb inh | Anthrax LF prot | BoNT-A LC inh2 | Bead autofluor | BoNT F protease | GDH-TPI inh
Nc1nn2cc(-c3ccccc3)nc2c2ccccc12 | + | i | i | i | i | i
N#C/C(=C/C=C/c1ccccc1)C(=O)Nc1ccccc1 | i | i | ? | 18225 | i | i
CC(C)(C)OC(=O)NCCC(=O)N/N=C/c1ccc2nccnc2c1 | i | i | i | i | ? | i
CC(=O)Nc1cccc(-c2ccnc3c2CC(C(=O)Nc2ccc4c(c2)OCO4)O3)c1 (stereo not drawn) | i | i | i | i | i | i
COC(=O)CC1COc2ccccc2N1C(=O)c1cc(OC)c(OC)c(OC)c1 (stereo not drawn) | i | i | i | i | i | i
Cc1c(C(=O)N(Cc2nnc(-c3ccccc3Cl)o2)C2CC2)oc2ccccc12 | i | i | i | ? | i | i
Cc1ccc(NC(=O)C2CCN(S(=O)(=O)c3c(C)noc3/C=C/N(C)C)CC2)cc1 | i | i | i | i | i | 45
Cc1ccc(NC(=O)CCc2nnc3ccc(N4CCC5(CC4)OCCO5)nn23)nc1 | i | i | i | i | i | i
CC(=O)CSc1nc(C(F)(F)F)cc(=O)n1-c1ccccc1 | i | i | i | 20676 | i | i
COc1cc(NC(=O)COC(=O)c2ccccc2SCC(=O)N2CCCC2)cc(OC)c1 | i | i | i | i | i | i
COC(=O)c1cc(OC)c(OC)cc1NC(=O)CSc1nnc(-c2cccnc2)n1C | i | i | i | 20945 | i | i
COc1cccc(C2NC(=O)NC(C)=C2C(=O)OCCSC)c1OC (stereo not drawn) | i | i | i | i | i | i
Cc1cc(=O)oc2cc3c(cc12)OCO3 | + | i | i | i | i | i
CC(NC(=O)C1CCC(=O)N1Cc1ccccc1Cl)c1ccccc1 (stereo not drawn) | i | i | i | i | i | i
c1ccc(CCn2c(C3CC3)nc3ccccc32)cc1 | i | i | i | 16345 | i | i
CCOc1cc(N(CC)CC)ccc1/C=C(/C#N)c1nc2ccccc2[nH]1 | i | i | i | i | 41.5 | i
O=C(CN1C(=O)NC2(CCCC2)C1=O)N1CCN(C(=O)c2ccco2)CC1 | i | i | i | 19470 | i | i
CN1C(CC(=O)c2ccccc2)CCCC1CC(O)c1ccccc1 (stereo not drawn) | i | i | i | i | i | i
CCOC(=O)C1=CN(Cc2cccc(F)c2)S(=O)(=O)N(CC)C1CCc1ccccc1 (stereo not drawn) | i | i | i | i | i | i
Cc1cc(OCC(=O)NC2CCS(=O)(=O)C2)c2c3c(c(=O)oc2c1)CCC3 (stereo not drawn) | i | i | i | i | i | i
N=C1C(c2nc(-c3ccc(F)cc3)cs2)=C(O)CN1Cc1ccc(Cl)cc1 | i | i | i | i | i | i
CCc1nnc(NC(=O)c2cccc(S(=O)(=O)N3CCCCC3)c2)s1 | i | i | i | i | i | i
CN(CC(=O)Nc1ccccc1C(=O)N1CCCC1)S(=O)(=O)c1ccc(Cl)cc1 | i | i | i | 24313 | i | i
CCCCc1cc(=O)oc2cc(OCC(=O)NCc3ccccn3)c(Cl)cc12 | i | i | i | i | i | i
CCCOc1ccc(-c2cn3ccccc3n2)cc1[N+](=O)[O-] | i | i | i | i | i | i
SMILES | FBA Mtb inh | Anthrax LF prot | BoNT-A LC inh2 | Bead autofluor | BoNT F protease | GDH-TPI inh
Cc1cc(OC(=O)c2ccco2)c(Sc2ccccc2[N+](=O)[O-])c(=O)o1 | i | i | i | i | i | i
Cc1ccc(S(=O)(=O)NNc2ccccc2)cc1 | i | i | ? | 16260 | i | i
O=C1CCC(CCc2nc3ccccc3[nH]2)(c2ccccc2)C(=O)N1 (stereo not drawn) | i | i | i | i | i | i
COCCCN1C(=O)c2ccccc2C1C(=O)NC1CCCCCC1 (stereo not drawn) | i | i | i | 22972 | i | i
CCOc1ccc(NC(=O)Nc2cc(C(C)C)c(O)cc2C)cc1 | i | i | i | i | i | i
Cc1nc(N2CCN(Cc3ccccc3)CC2)nc2c1C(=O)CC(c1ccco1)C2 (stereo not drawn) | i | i | i | 17519 | i | i
COc1ccccc1-c1cc(C(=O)NC(C)C)no1 | i | i | i | i | i | i
CCOCCCn1c(=NC(=O)c2cccs2)c(C#N)cc2c(=O)n3ccccc3nc21 | + | nt | nt | nt | nt | i
CCc1ccc(/C=N/NC(=O)c2c[nH]c3ccccc23)s1 | i | i | i | i | i | 50
COc1ccc(/C(C)=C2\SC(=S)N(CCC(=O)O)C2=O)cc1 | i | i | i | 20765 | i | i
O=C(C1CSC2(c3ccc(F)cc3)CCC(=O)N12)N1CCCCCC1 (stereo not drawn) | i | i | i | 20230 | i | i
O=C(c1ccco1)N1CCN(c2ccc(S(=O)(=O)N3CCCC3)cc2)CC1 | i | i | i | 22603 | i | i
O=C1CCCc2ccc3ccccc3c21 | i | i | i | i | i | i
CCOc1cc(/C=N\NC(=O)c2ccc(NC(=O)C(C)(C)C)cc2)ccc1OC(=O)c1ccc(C)cc1 | i | i | i | i | i | i
c1ccc(Cc2nn3c(COc4ccccc4)nnc3s2)cc1 | i | i | i | 24302 | i | i
O=C1CSc2ccc(C(=O)N3CCN(c4ccccn4)CC3)cc2N1 | i | i | ? | 25914 | i | i
CCOc1ccc2nc(NC(=O)c3ccc(C)o3)sc2c1 | i | i | i | i | ? | 49
O=C1[C@@H](c2ccccc2)CC[C@@H]2C=CC[C@H]3CCN1[C@@H]32 | nt | i | i | i | i | nt
Cc1ccc(OC(=O)NC2CCS(=O)(=O)C2)cc1C (stereo not drawn) | i | i | i | 23723 | i | i
COc1ccccc1NC(=S)N1CCC(c2nc3ccccc3o2)CC1 | i | i | i | i | i | i
COc1cc2cc(CN(Cc3cccnc3)C(=O)Nc3ccccc3)c(=O)[nH]c2cc1OC | i | i | i | i | i | i
COC(=O)c1cccc(NC(=O)C2COc3ccccc3O2)c1 (stereo not drawn) | i | i | i | i | i | i
Cc1ccc(-n2c(N)c(C#N)c(-c3ccc(Cl)cc3)c(C#N)c2=O)cc1 | i | i | i | i | i | i
CCCc1cc(=O)oc2c3c(cc(OCC(=O)N[C@@H](CSC)C(=O)O)c12)OC(C)(C)CC3 | + | i | i | i | i | i
Cc1ccccc1NC(=O)/C(C#N)=C\c1cccnc1 | i | i | ? | 17365 | i | i
SMILES | FBA Mtb inh | Anthrax LF prot | BoNT-A LC inh2 | Bead autofluor | BoNT F protease | GDH-TPI inh
CNc1cccc(-c2cccc(O)c2)n1 | i | i | i | i | i | i
COc1cc(/C=N/N2CCN(c3ccccc3OC)CC2)ccc1OC(C)=O | i | 42 | i | i | ? | i
NC(=O)[C@@H]1CCCCNc2c(F)cc([N+](=O)[O-])cc2C(=O)N[C@@H](CCCN=C(N)N)C(=O)NCC(=O)N1 | i | i | i | i | i | i
COc1ccc(-c2cc(C(=O)OCC(=O)Nc3cc(C)on3)c3ccccc3n2)cc1OC | i | nt | nt | nt | nt | i
Cn1nnc(C(O)CN2CCOCC2)n1 (stereo not drawn) | i | i | i | i | i | i
CSc1ccccc1NC(=O)Cn1nc([N+](=O)[O-])cc1C | i | i | i | i | i | i
CCN(CC)S(=O)(=O)c1ccc(N2CCOCC2)c(NC(=O)C2CCCO2)c1 (stereo not drawn) | i | i | i | i | i | i
Cc1ccc(S(=O)(=O)c2cc3c(=O)n4ccccc4nc3n(CCCN3CCOCC3)c2=N)cc1C | 128 | i | i | i | i | i
Cc1ccc(C2CC(=O)N3CN(Cc4ccco4)CSC3=C2C#N)cc1 (stereo not drawn) | i | i | i | 20926 | i | i
